Measurements reported in the supplement of paper PMC3724861.
This is one part of a sample in which hits are shown more often than they occur. The hit rate among all sequences tested is not known here.

The sequences below were run on T1, Caupolican (Caup) homeodomain DNA-binding domain (assay: PBM E-score (8-mer, recovered from the published 9-mer minima) (E-score (dimensionless, -0.5 to 0.5)); Drosophila protein; higher = stronger relative binding preference, active = 0.31 or more).
T1 sequence: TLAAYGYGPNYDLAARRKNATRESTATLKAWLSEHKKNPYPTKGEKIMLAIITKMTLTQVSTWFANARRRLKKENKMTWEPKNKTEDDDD
Procedure, shortened: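 Caup's homeodomain DNA-binding domain (residues 214-303) was made by in vitro transcription and translation and applied at 100 nM to custom-designed protein binding microarrays. Each value is an enrichment score that gives relative binding preference for a short DNA word, with higher meaning stronger. The 8-mer values were recovered from published 9-mer scores, each of which was the minimum of its two constituent 8-mer scores. A cutoff of 0.31 marks candidate sites.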

| Sequence | PBM E-score |
| --- | --- |
| GATGTAAC | 0.306 (inactive) |
| GTAACAAC | 0.341 (active) |
| AGCGGGGG | -0.28 (inactive) |
| GAAATGTC | 0.114 (inactive) |
| CTTATGTC | 0.224 (inactive) |
| GTGTACAC | 0.389 (active) |
| CATACATA | 0.286 (inactive) |
| CAACATTC | 0.0579 (inactive) |
| CCGAGAAC | -0.0456 (inactive) |
| CCTGTATA | 0.142 (inactive) |
| CGACCTCC | -0.138 (inactive) |
| ACGTGTTA | 0.33 (active) |
| TGTCAACA | ≥ 0.324 (active) |
| ATTTAGTC | 0.0884 (inactive) |
| ATATGGTC | 0.105 (inactive) |
| CATGTCGA | 0.412 (active) |
| GACAACAA | 0.342 (active) |
| ATCAAAGC | -0.0471 (inactive) |
| GTTGTGCA | 0.0605 (inactive) |
| GGTGTAAC | 0.205 (inactive) |
| AGGTAATA | 0.0994 (inactive) |
| GGTCAACA | 0.159 (inactive) |
| AAATATGC | 0.00511 (inactive) |
| ATATACAT | 0.367 (active) |
| AGCTTCCC | -0.188 (inactive) |
| AGCATATA | 0.119 (inactive) |

| Sequence | PBM E-score |
| --- | --- |
| GCCATAAC | 0.0397 (inactive) |
| AATACTCG | 0.138 (inactive) |
| GCAGTGAC | -0.0444 (inactive) |
| ATACAACA | 0.373 (active) |
| GTGTCACA | 0.29 (inactive) |
| GAACAACA | 0.292 (inactive) |
| ACACGATG | 0.347 (active) |
| AATGTGTG | 0.142 (inactive) |
| GGTGGCCA | -0.164 (inactive) |
| CTGTACCA | 0.186 (inactive) |
| CAGGTACG | -0.00719 (inactive) |
| GGGTACTA | 0.152 (inactive) |
| GTTAGGAA | 0.0363 (inactive) |
| GGACAACC | 0.169 (inactive) |
| GAAGAGGA | -0.161 (inactive) |
| ATGTAATC | 0.348 (active) |
| AGTAGTAA | 0.168 (inactive) |
| CGTGTTAG | 0.285 (inactive) |
| GTGTCGCA | 0.176 (inactive) |
| ATGTGTAG | 0.193 (inactive) |
| AGTTGTAC | 0.308 (inactive) |
| AGGTATAA | 0.0486 (inactive) |
| ATAACATC | 0.318 (active) |
| AATTTTCT | 0.0254 (inactive) |
| GTGTAAGA | 0.224 (inactive) |
| ACGTAATC | 0.155 (inactive) |

| Sequence | PBM E-score |
| --- | --- |
| AGTGCTTG | 0.116 (inactive) |
| ACGTACAG | 0.103 (inactive) |
| ACTACACA | ≥ 0.357 (active) |
| CACTCCCC | -0.125 (inactive) |
| GCTCCAGC | -0.186 (inactive) |
| CATACAAC | 0.27 (inactive) |
| CTTGTCCA | 0.287 (inactive) |
| CGACCGGC | -0.141 (inactive) |
| GAAGACTC | -0.0665 (inactive) |
| CTGTAACA | 0.289 (inactive) |
| AAAGTTTG | 0.0257 (inactive) |
| CACATGTA | 0.42 (active) |
| CAGGTCGG | -0.0619 (inactive) |
| CCGCGTCC | -0.087 (inactive) |
| ACTGACCC | -0.14 (inactive) |
| CCCGTGTC | 0.145 (inactive) |
| AAGTATCG | 0.134 (inactive) |
| AAGAGAAG | -0.0176 (inactive) |
| ATTATGTG | 0.197 (inactive) |
| CAAGGGCC | -0.135 (inactive) |
| TCCAGTCA | -0.102 (inactive) |
| ATGTACAT | ≥ 0.469 (active) |
| AACAAGTA | 0.33 (active) |
| ATTGGGAG | -0.0672 (inactive) |
| CGTGTCGA | 0.281 (inactive) |
| ACTGATCC | 0.062 (inactive) |

| Sequence | PBM E-score |
| --- | --- |
| CTGTGCGA | -0.0551 (inactive) |
| AAACATGA | 0.409 (active) |
| CAGAAGAG | -0.0491 (inactive) |
| CTTAACAA | 0.228 (inactive) |
| AAATTACG | 0.0367 (inactive) |
| CCTACAAC | 0.21 (inactive) |
| ACACCAGT | 0.101 (inactive) |
| CAAGAGAG | -0.0747 (inactive) |
| CGCCCATA | -0.126 (inactive) |
| AGCATGAT | 0.197 (inactive) |
| AGTTGGCC | -0.159 (inactive) |
| CCTACACG | 0.18 (inactive) |
| CAAATACA | 0.245 (inactive) |
| TGTGTTAA | 0.32 (active) |
| AATGTATC | 0.314 (active) |
| CCTCACAA | -0.0288 (inactive) |
| ACCTAGAA | 0.08 (inactive) |
| ACTAGCCA | 0.0322 (inactive) |
| AAACATCT | 0.215 (inactive) |
| CACATCTC | -0.00827 (inactive) |
| GGCTTGTA | 0.312 (active) |
| TGACAAAA | 0.186 (inactive) |
| TGTGAACA | 0.31 (active) |
| GTCGTGGA | -0.0165 (inactive) |
| CACACAAC | 0.14 (inactive) |
| CGTGTCAC | 0.334 (active) |

| Sequence | PBM E-score |
| --- | --- |
| ATAGACAC | 0.259 (inactive) |
| ACGTGTGA | 0.155 (inactive) |
| AACCATGC | 0.0352 (inactive) |
| ATGTATAA | 0.344 (active) |
| CACATCGA | 0.0459 (inactive) |
| AAGTAACA | 0.306 (inactive) |
| CTCACATA | 0.149 (inactive) |
| TATGTACA | 0.427 (active) |
| GCAGTCCC | -0.194 (inactive) |
| TCGTACAA | ≥ 0.37 (active) |
| ATGTTAGA | 0.329 (active) |
| GATGAATC | 0.106 (inactive) |
| AGGGCCGC | -0.251 (inactive) |
| ACATGGCA | 0.307 (inactive) |
| ACGCGCTC | -0.0722 (inactive) |
| ACTGCCTG | -0.0684 (inactive) |
| GACACGGA | 0.286 (inactive) |
| TAAATATA | 0.187 (inactive) |
| AGGTTAAT | 0.0346 (inactive) |
| AACGATGG | -0.0529 (inactive) |
| ATGATGGA | 0.0619 (inactive) |
| CACCCTAG | -0.0221 (inactive) |
| CCATATTA | 0.105 (inactive) |
| TTGTCAAA | 0.316 (active) |
| AGACAAGA | 0.256 (inactive) |
| CCACTAGG | -0.169 (inactive) |

| Sequence | PBM E-score |
| --- | --- |
| GATTTGCC | -0.0122 (inactive) |
| AATGTAAG | 0.214 (inactive) |
| CATGTCGC | 0.363 (active) |
| AAGTACAA | 0.327 (active) |
| CACGAAAG | 0.0338 (inactive) |
| ATCAGTAC | 0.201 (inactive) |
| CCGTACAC | 0.199 (inactive) |
| TACTTTAA | 0.115 (inactive) |
| AGTACACA | 0.342 (active) |
| CTATTGAA | 0.0499 (inactive) |
| AACCCGCA | -0.135 (inactive) |
| ACGCATAT | 0.103 (inactive) |
| CACTTACA | 0.243 (inactive) |
| CAAACATG | 0.391 (active) |
| TACATAAA | 0.329 (active) |
| ATTAGTTC | 0.154 (inactive) |
| AGCATGTG | 0.222 (inactive) |
| CCTGTAAA | 0.131 (inactive) |
| ACAACACA | ≥ 0.395 (active) |
| ATACGAAG | 0.0288 (inactive) |
| ATGACACA | 0.259 (inactive) |
| ATCATGCC | 0.0227 (inactive) |
| AAAGTACA | 0.276 (inactive) |
| AACAACGT | 0.252 (inactive) |
| ACGTACAC | 0.333 (active) |
| GCTAAGAC | -0.0692 (inactive) |

| Sequence | PBM E-score |
| --- | --- |
| CATAGGTA | 0.0694 (inactive) |
| ACATGTGA | 0.312 (active) |
| ATGACAAG | ≥ 0.378 (active) |
| ACAAGGTG | 0.255 (inactive) |
| GCTATGTA | 0.271 (inactive) |
| CTTGCGCA | -0.0025 (inactive) |
| CAACTTGA | 0.0844 (inactive) |
| ACACAATG | 0.273 (inactive) |
| ACGTACAA | 0.288 (inactive) |
| GATGTACC | 0.366 (active) |
| CTTACAAC | 0.333 (active) |
| TACGTGGA | -0.086 (inactive) |
| GATAGATC | 0.0307 (inactive) |
| ACTCTGCG | -0.03 (inactive) |
| CAAGTACA | 0.342 (active) |
| GGACCCAC | -0.208 (inactive) |
| GCACATGC | -0.0345 (inactive) |
| CGTACAAG | 0.37 (active) |
| TCATCACA | 0.14 (inactive) |
| GTGTATGA | 0.249 (inactive) |
| CAATTACA | 0.334 (active) |
| CGAACGTC | -0.121 (inactive) |
| AGATGTAC | 0.299 (inactive) |
| CCTTGTCG | 0.277 (inactive) |
| AATGTAAC | 0.295 (inactive) |
| CACGAACA | 0.27 (inactive) |

| Sequence | PBM E-score |
| --- | --- |
| TCACACAA | 0.193 (inactive) |
| GGAGGCAC | -0.154 (inactive) |
| CACTGATG | 0.107 (inactive) |
| ACCCCGCA | -0.142 (inactive) |
| ACATGCAA | 0.323 (active) |
| CCAGCGGG | -0.276 (inactive) |
| AAGCATGC | 0.122 (inactive) |
| GGATCTCA | -0.137 (inactive) |
| ACGTGTAG | 0.321 (active) |
| GTACACCA | 0.238 (inactive) |
| AAGTAATA | 0.134 (inactive) |
| ACATGAAC | 0.372 (active) |
| GCAACACA | 0.144 (inactive) |
| AATGCATA | 0.0394 (inactive) |
| ATCAGCTC | 0.00528 (inactive) |
| AACCTTAA | -0.0003 (inactive) |
| AGCTTGTC | 0.261 (inactive) |
| ACATGTCG | 0.416 (active) |
| TATATATA | 0.216 (inactive) |
| CGGTAGGC | -0.149 (inactive) |
| AATATTGC | 0.153 (inactive) |
| AATGTAGC | 0.0881 (inactive) |
| GCGGTGCC | -0.251 (inactive) |
| ACATGGTA | 0.418 (active) |
| CCGGTCAA | -0.0503 (inactive) |
| AATGACAG | 0.219 (inactive) |

| Sequence | PBM E-score |
| --- | --- |
| CATGTTAA | 0.446 (active) |
| GTGTGTAA | 0.275 (inactive) |
| ACGAGGTG | 0.0761 (inactive) |
| ATCCGCGG | -0.111 (inactive) |
| GACTCAAC | 0.0307 (inactive) |
| TAAAAAGA | 0.0988 (inactive) |
| GGTGGTTA | 0.0166 (inactive) |
| CTAGCGAG | -0.138 (inactive) |
| AATCGGTG | 0.0507 (inactive) |
| CGCAGGTA | -0.0146 (inactive) |
| GTGTACAA | 0.396 (active) |
| CTGTCATA | 0.246 (inactive) |
| AATAGAGA | 0.041 (inactive) |
| CTTGGTCA | -0.0643 (inactive) |
| CGACCCGA | -0.151 (inactive) |
| ACAGTAAA | 0.124 (inactive) |
| AATTGAGT | 0.131 (inactive) |
| ACCAGGGC | -0.112 (inactive) |
| AGATGGTG | -0.0838 (inactive) |
| GGTGTAAA | 0.24 (inactive) |
| ATTACAAC | 0.37 (active) |
